Reference: PubChem BioAssay AID488835 (Broad Institute, 2010)
Among all 1,400 compounds or so, about 140 (10%) were called active.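 The calls were made as follows: active = Half-maximal inhibitory dose from the fit at or below ten times the top valid tested dose; inconclusive = Invalid fit, or flat curve showing 30 to 70% inhibition; inactive = the rest.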 Not all results are given here. Results with a measured potency or affinity are listed apart.

The compounds below were run against Lysine-specific demethylase 4C (Homo sapiens) (UniProt Q9H3R0) (assay: inhibition of JMJD2C H3K9me3 demethylation – biochemical, DELFIA europium, cherry-picked samples, dose response (AID 488835;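 also: signal is the H3K9me2 demethylation product detected by a dimethyl-specific antibody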)). Settings: GST-JMJD2C(1-420); series mostly up to 6 µM; activity change, negative = inhibition: at the top concentration.
Lysine-specific demethylase 4C (Homo sapiens), sequence (Q9H3R0 1-420 limits assumed): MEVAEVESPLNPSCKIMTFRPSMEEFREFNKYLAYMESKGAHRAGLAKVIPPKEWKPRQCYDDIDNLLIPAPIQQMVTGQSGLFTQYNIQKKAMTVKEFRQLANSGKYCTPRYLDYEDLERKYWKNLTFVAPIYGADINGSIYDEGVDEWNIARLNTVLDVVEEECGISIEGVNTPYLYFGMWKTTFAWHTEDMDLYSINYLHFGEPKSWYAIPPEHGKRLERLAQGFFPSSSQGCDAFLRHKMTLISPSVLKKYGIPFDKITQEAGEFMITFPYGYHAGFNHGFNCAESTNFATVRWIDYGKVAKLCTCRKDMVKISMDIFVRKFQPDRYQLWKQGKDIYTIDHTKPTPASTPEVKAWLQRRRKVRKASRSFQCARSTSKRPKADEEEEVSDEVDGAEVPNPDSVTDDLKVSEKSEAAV

Activity change, negative = inhibition, inactive:
CCOC(=O)N1CCN(C(=S)NC(=O)c2ccc(F)cc2)CC1 -2.89%
COc1ccc(-c2nn(-c3ccccc3)cc2CNC(C)Cn2cncn2)c(F)c1 (stereo not given) -4.46%
CCOc1ccc(N2CC(C(=O)Nc3nnc(Cc4ccc(OC)cc4)s3)CC2=O)cc1 (stereo not given) 4.76%
CCCCN1CC[C@H]2C=CC[C@@H](C(=O)Nc3ccc(OC)cc3)[C@H]2C1=O 8.42%
O=S(=O)(Nc1ccccc1)c1ccc(NS(=O)(=O)c2c(F)cccc2F)cc1 -0.423%
C[C@H](CO)N1C[C@H](C)[C@@H](CN(C)C(=O)Nc2ccc(C(F)(F)F)cc2)Oc2c(NC(=O)Nc3ccc4c(c3)OCO4)cccc2C1=O 3.68%
COc1cc(/C=N/Nc2ccccc2)ccc1OC(=O)c1cccs1 -0.0417%
COc1ccc(/C=N/Nc2ncnc(Cl)c2N)cc1OC -1.24%
COc1cc(/C=N/N2C(=O)C3C4c5ccccc5C(c5ccccc54)C3C2=O)ccc1O (stereo not given) -0.389%
O=C(O)CCCC(=O)Nc1ccc(C(=O)NCc2cccnc2)cc1 3.5%
N#CCN1CCC(c2cc(-c3ccco3)n[nH]2)CC1 -1.55% [at 1.6 µM]
CS(=O)(=O)N(CC(=O)O)c1cc(Cl)cc(Cl)c1 -2.49%
COc1ccc(N2CCN(C(=O)CSc3nnc(-c4ccco4)n3C)CC2)cc1 4.94%
C[C@H](CO)N1C[C@H](C)[C@@H](CN(C)C(=O)Nc2ccccc2)Oc2c(NC(=O)c3ccncc3)cccc2C1=O 5.62%
Cc1cccc2sc(NNC(=O)c3cc(=O)c4ccccc4o3)nc12 -7.12%
CN1N=C(C(F)(F)F)CC1=O -2.45%
CSC1=NCCN1C(=O)c1cccc(C(F)(F)F)c1 -2.7%
Cc1ccc(Nc2c(-c3ccccn3)nc3cc(C)ccn23)cc1 6.6%
Cn1c(=O)c(-c2ccccc2)nn2c3ccccc3nc12 7.46%
CCOC(=O)N1CCC2(CC1)C(C#N)=C(N)OC1=C2C(=O)CC(C)(C)C1 4.68%
C[C@H](CO)N1C[C@H](C)[C@@H](CN(C)Cc2ccc(C(=O)O)cc2)Oc2c(NC(=O)c3ccncc3)cccc2C1=O 7.09%
O=C(O)Cn1cc(/C=C2/SC(=O)N(CC(=O)N3CCCCCC3)C2=O)c2ccccc21 2.27%
O=C(O)CCC(=O)Nc1nc2nc(-c3ccccc3)cc(-c3ccccc3)n2n1 0.643%
CCN(C[C@H]1N[C@@](C)(C(=O)OC)[C@H]2C(=O)N(Cc3ccccc3)C(=O)[C@@H]12)C(=O)Nc1ccc(F)cc1 -4.19%
Cc1cc(N2C(=O)C(=O)/C(=C(/O)c3ccc(F)cc3)C2c2cccc(Br)c2)no1 (stereo not given) 2.06%
COc1cccc(/C=C/C(=O)NCCc2ccc(OC)c(OC)c2)c1 -4.6%
CCc1ccc(-c2cc(C)no2)cc1S(=O)(=O)NCCc1ccc(OC)c(OC)c1 7.44%
Cc1ccccc1NS(=O)(=O)c1ccc(C(=O)NCC(c2ccco2)N(C)C)cc1 (stereo not given) -0.352%
COc1ccccc1/C=C/C(=O)Nc1ccc(N2CCOCC2)cc1 4.57%
Cc1cc(C)c2cc(C#N)c(SCC(=O)Nc3ccc4c(c3)OCO4)nc2c1 5.59%
O=C(/C=C\Nc1ccc(Cl)cn1)c1ccc(Br)cc1 -7.96%
CCCNC1=C(N(C(C)=O)c2cccc(F)c2)C(=O)c2ccccc2C1=O 3.34%
C#CCOCCOCCOCCNc1nc(N2CCN(C(=O)[C@H](CCC(=O)O)n3cc(CN)nn3)CC2)nc(N2CCN(C(=O)[C@H](CCCN=C(N)N)n3cc(C(N)[C@@H](C)CC)nn3)CC2)n1 (stereo not given in full) 76.7%
C#CCOCCOCCOCCNc1nc(N2CCN(C(=O)[C@H](CCCN=C(N)N)n3cc(C(N)[C@@H](C)CC)nn3)CC2)nc(N2CCN(C(=O)[C@H](CCC(=O)O)n3cc([C@@H](N)[C@H](C)CC)nn3)CC2)n1 (stereo not given in full) 4.63%
C#CCOCCOCCOCCNc1nc(N2CCOCC2)nc(N2CCN(C(=O)[C@H](CCCN=C(N)N)n3cc(C(N)[C@@H](C)CC)nn3)CC2)n1 (stereo not given in full) 5.28%
C#CCOCCOCCOCCNc1nc(N2CCN(C(=O)[C@H](CCCN=C(N)N)n3cc(C(N)[C@H](C)CC)nn3)CC2)nc(N2CCN(C(=O)[C@H](CC(N)=O)n3cc(C(N)[C@@H](C)CC)nn3)CC2)n1 (stereo not given in full) -2.68%
Oc1cc2ccccc2cc1-c1nnc2n1-c1ccccc1SC2 -2.47%
CC(=O)Nc1sc2c(c1CN1CCN(C)CC1)CCCC2 6.9%
COc1ccc(S(=O)(=O)N2CC(O)CC2C(=O)OCc2nc3sc(C)c(C)c3c(=O)[nH]2)cc1 (stereo not given) 1.48%
CC1CCN(C(=O)CSc2nnc(CNC(=O)c3c(F)cccc3F)o2)CC1 6.12%
CNC(=O)c1sccc1-n1cccc1 9.03%
CCOC(=O)C1(C)NC(c2cccs2)C2C(=O)N(c3ccc(OC)cc3)C(=O)C21 (stereo not given) 3.9%
Cc1ccccc1CNc1nnnn1C 5.25%
Oc1ccc(Br)cc1/C=N/Nc1nc(N2CCCCC2)nc(N2CCOCC2)n1 12.4%
O=C(N/N=C/c1ccc(O)cc1)c1cncc(Br)c1 4.32%
CN1CCC[C@H]1CCNC(=O)c1c(-c2ccsc2)sc2ccccc12 0.336%
Cn1c(=O)c2[nH]c(N3CCN(c4cccc(O)c4)CC3)nc2n(C)c1=O 2.66%
CC(OC(=O)CN1C(=O)COc2ccccc21)C(=O)NCc1ccc(F)cc1 (stereo not given) 15.5%
Cc1ccc(C(C)C)c(Oc2nnnn2-c2ccccc2)c1 0.65%
O=C(c1cc2c(s1)CCC2)N1C(=O)c2ccccc2S1(=O)=O 2.58%
O=C(Cn1cncn1)NCc1cc(F)ccc1F 2.09%
C[C@H](CO)N1C[C@H](C)[C@@H](CN(C)CC2CCCCC2)Oc2c(NC(=O)C3CC3)cccc2C1=O 4.66%
C[C@H]1CN([C@@H](C)CO)C(=O)c2cccc(NC(=O)C3CC3)c2O[C@H]1CN(C)Cc1ccncc1 1.11%
C[C@H](CO)N1C[C@H](C)[C@@H](CN(C)S(=O)(=O)c2cccs2)Oc2c(NC(=O)CCC(F)(F)F)cccc2C1=O 1.77%
Cc1ccc(NC(=O)COC(=O)CCc2c[nH]c(=O)[nH]2)cc1 9.31%
COc1cc([N+](=O)[O-])ccc1NC(=O)CSc1nccn1C 9.26%
COc1ccc(OC)c(/C=C2\SC(=S)N(Cc3cccnc3)C2=O)c1 -4.57%
O=C(N1CCN(c2ccccc2)CC1)C12CC3CC(CC(C3)C1)C2 -1.02%
CSc1nsc(SCC(=O)Nc2c(C)n(C)n(-c3ccccc3)c2=O)n1 8.05%
O=C(NNC(=O)c1ccc(SCC2CCCO2)c([N+](=O)[O-])c1)c1ccc(Cl)c([N+](=O)[O-])c1 (stereo not given) -5.03%
CCCCC(=O)NC(NC(=S)N1CCOCC1)C(Cl)(Cl)Cl (stereo not given) 2.74%
CC(C)(C)n1nc2c(c1NC(=O)c1ccc(Br)o1)CS(=O)C2 (stereo not given) 1.7%
O=C(Nc1ccc(-c2nc3ncccc3o2)cc1)c1ccc(Br)o1 -4.66%
COc1ccc(S(=O)(=O)Nc2ccc3c(c2)C(=O)N([C@H](C)CO)C[C@H](C)[C@@H](CN(C)S(=O)(=O)c2c(C)noc2C)O3)cc1 5.79%
COC(=O)CN1C(=O)[C@H]2[C@@H](/C=C/c3ccccc3)N3C(=O)CN(Cc4ccccn4)C(=O)[C@@]3(Cc3ccccc3)[C@H]2C1=O 5.78%
COC(=O)c1ccc(/C=C/c2c(-c3ccc(OC)cc3)sc3ccccc23)cc1 7.35%
COc1ccc2c(C(=O)CN3CCN(c4ccccc4)CC3)c[nH]c2c1 2.4%
Cc1noc(C)c1C(=O)Nc1ccc2ccccc2c1 3.03%
Cc1noc(C)c1NC(=O)N(C)C[C@H]1Oc2ccc(NC(=O)CCC(F)(F)F)cc2C(=O)N([C@H](C)CO)C[C@@H]1C 5.18%
Fc1ccccc1OCCCCn1cncn1 9.01%
CC(C)=CCN1CCN(Cc2cn[nH]c2C2CCCCC2)CC1CCO (stereo not given) -1.15%
O=C(C[C@H]1C/C=C/CC[C@@H](Cc2ccc(F)cc2)C(=O)O[C@@H](c2ccccc2)CNC1=O)NCCO 5.71%
CCOC(=O)C1CCN(S(=O)(=O)c2cc3c4c(c2)C(C)C(=O)N4CCC3)CC1 (stereo not given) 3.58%
COc1ccc(NC(=O)NCCCCc2ccccc2)c(OC)c1 -0.647%
CCn1nc(C(=O)NNC(=O)COc2ccc(OC)cc2)c2ccccc2c1=O -3.03%
O=c1nc(SCc2cccc(C(F)(F)F)c2)nc2ccccn12 -5.39%
Cc1cccc(NC(=S)N(CCN2CCOCC2)Cc2cc3cc4c(cc3[nH]c2=O)OCO4)c1 3.04%
CCCCn1c(=O)[nH]c(=O)c2c1nc(-c1cc(Cl)c(OC)c(OC)c1)n2C 0.72%
CNc1nc2c(c(=O)[nH]c(=O)n2C)n1CCCc1ccccc1 2.23% [at 1.6 µM]
CCOC(=O)Cn1nc(C)c2c1CCCC2=O 1.44%
CCC(NS(=O)(=O)c1cccs1)c1ccc(C)cc1 (stereo not given) 3.29%
O=S1(=O)CCC(N=Nc2c(O)n(Cc3ccccc3)c3ccccc23)C1 (stereo not given) -0.825%
Cc1ccccc1Cn1c2ccccc2c2cn[nH]c(=O)c21 -0.371%
C[C@H](N)c1nnc(SCC(=O)N(C)C)o1 3.49%
COc1ccc(CCNC(=O)CSCc2n[nH]c(=O)[nH]2)cc1OC 5.01%
CCOc1ccccc1Nc1ncnc2ccccc12 6.06%
CCOC(=O)c1csc(N/N=C2\CCc3ccccc32)n1 4.71%
COc1ccc(/C=N/N=C2\CC3CCC2(C)C3(C)C)cc1O (stereo not given) 2.55%
Cc1cc(C)c(NC(=O)CS(=O)CC(=O)Nc2ccc(F)cc2F)c(C)c1 (stereo not given) 0.49% [at 1.6 µM]
Cc1cccc2c1-c1sc(C(=O)Nc3cccc([N+](=O)[O-])c3C)cc1CO2 13.5%
Fc1cccc(F)c1/C=N/N1CCOCC1 -5.24%
COc1cccc(CSc2nnc(C(F)(F)F)n2Cc2ccc(F)cc2)c1 -2.62%
O=C1CCCC2=C1C(c1ccc(OS(=O)(=O)c3ccc(Cl)cc3)cc1)C1=C(CCCC1=O)O2 1.91%
O=C1c2ccc([N+](=O)[O-])cc2C(=O)N1Cc1cccnc1 7.52%
COc1ccc(CCNC(=O)c2ccc(N3CCCCS3(=O)=O)cc2)cc1OC 4.22%
